{
  "source": "PubChem BioAssay (NCATS)",
  "key": {"[1]": {"assay": "qHTS of pediatric cancer cell lines to identify multiple opportunities for drug repurposing: Confirmatory screen for Rh41 cells (AID 1347123);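 also: 48 h compound exposure; nearly all actives have a fitted effect of over 60% in size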; also: potency is read from the fitted curve at half-maximal effect", "outline": "(§1)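 Cells (500-1,000/well) in growth media were settled 5 h at 37 degrees C, then given compounds for 48 h. Viability was read as CellTiter-Glo luminescence. Primary runs used MIPE at 11 points (0.78 nM-46 µM) and NPC at 8 points (0.59 nM-46 µM); follow-ups used 11 points.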"}, "[2]": {"assay": "qHTS of pediatric cancer cell lines to identify multiple opportunities for drug repurposing: Confirmatory screen for RD cells (AID 1347124)", "outline": "as §1"}, "[3]": {"assay": "qHTS of pediatric cancer cell lines to identify multiple opportunities for drug repurposing: Confirmatory screen for Rh18 cells (AID 1347125)", "outline": "as §1"}, "[4]": {"assay": "qHTS of pediatric cancer cell lines to identify multiple opportunities for drug repurposing: Confirmatory screen for Rh30 cells (AID 1347126)", "outline": "as §1"}, "[5]": {"assay": "qHTS of pediatric cancer cell lines to identify multiple opportunities for drug repurposing: Confirmatory screen for SK-N-SH cells (AID 1347129)", "outline": "as §1"}, "[6]": {"tested_on": "Zika virus NS2B-NS3 protease", "assay": "Primary screen GU AMC qHTS for Zika virus inhibitors (AID 1347154)", "outline": "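Unlinked Zika NS2B hydrophilic domain/NS3 protease domain noncovalent complex (25 nM final) in 10 mM Tris-HCl pH 8.0, 0.01% Tween 20, with AMC peptide substrate. Fluorescence (ex 340, em 450 nm) change over 15 min, room temperature; percent inhibition fitted to 4-parameter Hill equation.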"}, "Furin (Homo sapiens)": {"target": "Furin (Homo sapiens) (UniProt P09958)", "sequence (P09958 whole entry, looked up)": "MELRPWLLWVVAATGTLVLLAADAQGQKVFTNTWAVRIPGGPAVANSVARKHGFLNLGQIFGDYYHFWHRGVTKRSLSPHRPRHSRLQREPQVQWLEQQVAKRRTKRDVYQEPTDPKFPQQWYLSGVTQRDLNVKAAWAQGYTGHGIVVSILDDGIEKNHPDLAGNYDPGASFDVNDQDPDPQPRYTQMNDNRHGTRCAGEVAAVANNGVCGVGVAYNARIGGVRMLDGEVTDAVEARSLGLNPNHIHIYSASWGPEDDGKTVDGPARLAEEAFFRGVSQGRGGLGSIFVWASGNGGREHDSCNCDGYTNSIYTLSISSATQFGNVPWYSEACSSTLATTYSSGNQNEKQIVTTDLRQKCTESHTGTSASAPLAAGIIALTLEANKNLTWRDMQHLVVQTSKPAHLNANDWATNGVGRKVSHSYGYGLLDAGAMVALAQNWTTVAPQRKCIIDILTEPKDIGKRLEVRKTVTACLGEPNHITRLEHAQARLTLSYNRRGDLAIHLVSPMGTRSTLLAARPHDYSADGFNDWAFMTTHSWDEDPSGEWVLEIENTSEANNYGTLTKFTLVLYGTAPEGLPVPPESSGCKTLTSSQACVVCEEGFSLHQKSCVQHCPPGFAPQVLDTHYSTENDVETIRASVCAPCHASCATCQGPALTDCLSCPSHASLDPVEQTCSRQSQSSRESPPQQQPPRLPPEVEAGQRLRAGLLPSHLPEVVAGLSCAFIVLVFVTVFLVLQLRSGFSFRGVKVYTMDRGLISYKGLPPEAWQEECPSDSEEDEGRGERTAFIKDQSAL", "assay": "Furin counterscreen qHTS for Zika virus inhibitors (AID 1347149)", "outline": "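Fluorogenic cleavage of BOC-RVRR-AMC (2 microM final, Km ~15 µM) was monitored (ex 340, em 450 nm) at 37C after 15 min RT preincubation of 5 nM furin with compounds in HEPES pH 7.0 buffer with CaCl2 and Triton X-100. Percent inhibition was fitted to a 4-parameter Hill curve.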"}, "[7]": {"assay": "Confirmatory screen NINDS Rhodamine qHTS for Zika virus inhibitors (AID 1347161)", "outline": "(§2)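 In 10 mM Tris-HCl pH 8.0 containing 0.01% Tween 20, linked NS2B-NS3 protease (25 nM final) is exposed to test compounds for 15 min. Cleavage of 1.5 microM Rhodamine110 substrate is tracked by fluorescence over 15 min.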"}, "[8]": {"tested_on": "Zika virus NS2B-NS3 protease (linked)", "assay": "384 well plate NINDS AMC confirmatory qHTS for Zika virus inhibitors (AID 1347163)", "settings": "Recombinant NS2B-NS3 protease, Ac-VKTGKR-AMC fluorescence", "outline": "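Linked NS2B-NS3 protease (final 5 nM, 30 nM or 60 nM) was preincubated with compounds (final up to 1 mM) for ~15 minutes. Ac-VKTGKR-AMC substrate (final 30 microM) then reacted for 25 minutes at room temperature in the dark. Fluorescence (ex 355/em 460 nm) was normalized to no-enzyme and no-inhibitor controls.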"}, "[9]": {"tested_on": "Zika virus NS2B-NS3 protease (unlinked complex)", "assay": "Primary screen GU Rhodamine qHTS for Zika virus inhibitors: Unlinked NS2B-NS3 protease assay (AID 1347159)", "outline": "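Percent inhibition derives from the 15-min fluorescence change (ex 480, em 540 nm), normalized to no-enzyme and no-inhibitor wells. Reactions contained 25 nM NS2B-NS3 complex and 1.5 microM substrate in 10 mM Tris-HCl pH 8.0.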"}, "[10]": {"tested_on": "Zika virus NS2B-NS3 protease (linked construct)", "assay": "Primary screen NINDS Rhodamine qHTS for Zika virus inhibitors (AID 1347160)", "outline": "as §2"}},
  "note": "“And” between values parts separate entries of the source, which are not always exact repeats. Equal entries are not always repeated. Inconclusive results are not listed. Where a call stands in place of a potency, no number is given. The source made the active and inactive calls. Calls follow the shape of the dose curve; as a rule, active = well fitted curve in the direction sought with a large enough effect; inconclusive = small, poorly fitted or top-dose-only effect, or another doubt; inactive = no such curve, though single readings can be large; an effect the other way counts as inactive or inconclusive.",
  "data": [
    {"smiles": "O=C1C(Cl)=C(NCCN2CCOCC2)C(=O)c2ncccc21", "values": [
      {"measurement": "Potency", "setting": "[1]", "result": "1.17 µM (active)"},
      {"measurement": "Potency", "setting": "[2]", "result": "1.17 µM (active)"},
      {"measurement": "Potency", "setting": "[3]", "result": "3.29 µM (active)"},
      {"measurement": "Potency", "setting": "[4]", "result": "7.37 µM (active)"},
      {"measurement": "Potency", "setting": "[5]", "result": "7.43 µM (active)"},
      {"measurement": "Potency", "setting": "[6]", "result": "inactive"}
    ]},
    {"smiles": "O=C(O)c1ccc(-c2c[nH]c3ncc(-c4ccccc4)cc23)cc1C1CCCC1", "values": [
      {"measurement": "Potency", "setting": "[1]", "result": "inactive"},
      {"measurement": "Potency", "setting": "[2]", "result": "inactive"},
      {"measurement": "Potency", "setting": "[3]", "result": "inactive"},
      {"measurement": "Potency", "setting": "[4]", "result": "inactive"},
      {"measurement": "Potency", "setting": "[6]", "result": "inactive"}
    ]},
    {"smiles": "Cc1cc(OCCCc2c(C(=O)O)n(Cc3cccnc3)c3c(-c4c(COc5ccc(N6CCN([S+](C)(=O)[O-])CC6)cc5)nn(C)c4C)cccc23)cc(C)c1Cl", "values": [
      {"measurement": "Potency", "setting": "[1]", "result": "1.04 µM (active)"},
      {"measurement": "Potency", "setting": "[5]", "result": "inactive"},
      {"measurement": "Potency", "setting": "Furin (Homo sapiens)", "result": "21.5 µM (active)"},
      {"measurement": "Potency", "setting": "[6]", "result": "21.5 µM (active)"},
      {"measurement": "Potency", "setting": "[7]", "result": "3.11 µM (active)"},
      {"measurement": "Potency", "setting": "[8]", "result": "31.6 µM (active)"}
    ]},
    {"smiles": "CC1(C)CCC2=C(O1)c1ccccc1C(=O)C2=O", "values": [
      {"measurement": "Potency", "setting": "[1]", "result": "8.27 µM (active)"},
      {"measurement": "Potency", "setting": "[2]", "result": "0.465 µM (active)"},
      {"measurement": "Potency", "setting": "[4]", "result": "20.8 µM (active)"},
      {"measurement": "Potency", "setting": "[6]", "result": "inactive"}
    ]},
    {"smiles": "CN(C)C1CCN(C(=O)c2ccc(NC(=O)Nc3nc(N4CCOCC4)nc(N4CCOCC4)n3)cc2)CC1", "values": [
      {"measurement": "Potency", "setting": "[1]", "result": "0.0827 µM (active)"},
      {"measurement": "Potency", "setting": "[2]", "result": "0.293 µM (active)"},
      {"measurement": "Potency", "setting": "[3]", "result": "0.293 µM (active)"},
      {"measurement": "Potency", "setting": "[4]", "result": "inactive"},
      {"measurement": "Potency", "setting": "[5]", "result": "3.72 µM (active)"},
      {"measurement": "Potency", "setting": "[6]", "result": "inactive"},
      {"measurement": "Potency", "setting": "[9]", "result": "inactive"},
      {"measurement": "Potency", "setting": "[10]", "result": "inactive"}
    ]},
    {"smiles": "CC[C@]1(O)C[C@@H]2CN(CCc3c([nH]c4ccccc34)[C@@](C(=O)OC)(c3cc4c(cc3OC)N(C)[C@H]3[C@@](O)(C(=O)OC)[C@H](OC(C)=O)[C@]5(CC)C=CCN6CC[C@]43[C@@H]65)C2)C1", "values": [
      {"measurement": "Potency", "setting": "[1]", "result": "82.7 nM (active) and 104 nM (active)"},
      {"measurement": "Potency", "setting": "[2]", "result": "1.17 µM (active)"},
      {"measurement": "Potency", "setting": "[5]", "result": "0.148 µM (active)"},
      {"measurement": "Potency", "setting": "[6]", "result": "inactive"},
      {"measurement": "Potency", "setting": "[10]", "result": "inactive"}
    ]},
    {"smiles": "Nc1ncnc2c1ncn2[C@@H]1O[C@@H](CO)[C@H](O)[C@H]1O", "values": [
      {"measurement": "Potency", "setting": "[1]", "result": "inactive"},
      {"measurement": "Potency", "setting": "[2]", "result": "inactive"},
      {"measurement": "Potency", "setting": "[3]", "result": "inactive"},
      {"measurement": "Potency", "setting": "[4]", "result": "inactive"},
      {"measurement": "Potency", "setting": "[5]", "result": "inactive"},
      {"measurement": "Potency", "setting": "[6]", "result": "inactive"}
    ]}
  ]
}
